Out of some 360,000 compounds screened, about 1,100 (0.31%) were called active. The sample as a whole holds a higher share of actives than the screen did. A number with no mark means an inactive call. Rule as the data show it: active = activity change above about 30% (passing the limit was not always enough); inactive = the rest.

Hepatocyte nuclear factor 4-alpha (Homo sapiens), sequence (P41235 whole entry, looked up): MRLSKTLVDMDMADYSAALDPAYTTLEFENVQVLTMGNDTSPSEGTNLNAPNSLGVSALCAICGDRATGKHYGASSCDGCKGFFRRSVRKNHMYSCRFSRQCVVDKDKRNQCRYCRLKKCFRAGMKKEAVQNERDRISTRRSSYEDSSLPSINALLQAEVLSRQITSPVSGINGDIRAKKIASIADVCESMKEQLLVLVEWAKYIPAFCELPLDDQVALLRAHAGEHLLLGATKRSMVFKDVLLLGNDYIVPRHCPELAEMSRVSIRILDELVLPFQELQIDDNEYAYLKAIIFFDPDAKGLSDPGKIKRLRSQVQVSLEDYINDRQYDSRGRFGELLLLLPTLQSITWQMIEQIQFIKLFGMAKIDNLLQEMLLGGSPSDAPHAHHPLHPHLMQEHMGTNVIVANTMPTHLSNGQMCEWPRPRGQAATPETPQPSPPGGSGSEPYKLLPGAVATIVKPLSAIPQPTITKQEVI

This experiment concerns the target Hepatocyte nuclear factor 4-alpha (Homo sapiens) (UniProt P41235). Nature of the experiment: HNF4-alpha DNA association modulation – biochemical, fluorescence polarization, FITC-DNA, primary screen (AID 1224865). Conditions: HNF4a-FITC DNA binding, 1 h, at 10 µM, stronger effect = higher value.
As to `CCOc1ccc(/C=C(/NC(=O)c2ccccc2)C(=O)NCCC(=O)O)cc1`, the activity change is 1.05%.

As for `Clc1cccc(Cc2c(-c3cccc(Cl)c3)nc3ccc(Cl)cn23)c1`, the activity change was 8.89%.

As to `CC1=CC2=NC(=O)/C(=C/c3coc4ccccc4c3=O)C(=N)N2O1`, the activity change is 6.6%.

On to `COc1ccc(CCNC2=CC(=O)CC(C)(C)C2)cc1`, for which the activity change is 2.16%.

As to `N#CCCN1CCN(S(=O)(=O)c2ccc(S(=O)(=O)NC3CCCCC3)cc2)CC1`, the activity change was 0.96%.

Take `CN1/C(=c2/s/c(=C3/C(=O)N(c4ccccc4)NC3=Nc3ccccc3)n(C)c2=O)C(C)(C)c2ccccc21`: the activity change is 66.2% (active).

`Cc1ccc(CC2S/C(=C(/C#N)C(=O)N3CCOCC3)N(c3ccccc3)C2=O)cc1` (stereo not drawn): the activity change is 0.2%.

For the molecule `Fc1cccc(Cc2c(-c3ccc(Cl)cc3)nc3ccc(Cl)cn23)c1`, the activity change was 6.82%.

Consider `CC(=O)NC(CC(=O)Nc1nc(-c2ccccc2)c(C(C)=O)s1)c1ccccc1` (stereo not drawn), for which the activity change is 0.99%.

Regarding `CC(C)c1ccc(-c2nn[nH]n2)cc1`, the activity change was -1.88%.

Turning to `Cc1ccc(-c2csc(NC(=O)Cn3[nH]c(=O)c4ccccc4c3=O)n2)cc1`, the activity change is 50% (active).

Consider `CC[n+]1cc(C)ccc1/C=C/c1ccc(N(C)C)cc1`, for which the activity change was 76.1% (active).

In the case of `NNc1cccc(C=Cc2ccccc2)cc1=O`, the activity change is 37.5% (active).

Take `CCOC(=O)[C@@H]1[C@H]2COc3cc(OC)ccc3[C@H]2N2C(=O)N(c3ccc(F)cc3)C(=O)[C@]12C`: the activity change was -1.52%.

For `COCCNC(=O)c1cc2c(Br)ccc(Br)c2nc1N`, the activity change is -2.58%.

In the case of `Cc1cc(NC(=O)CSc2nccn2-c2ccc([N+](=O)[O-])cc2)no1`, the activity change was 35.4% (active).

For `CCC(C)N1C(=O)S/C(=C/c2ccc(Sc3nc4ccccc4[nH]3)o2)C1=O` (stereo not drawn), the activity change was 77.3% (active).

For `CCCN(CCC)c1nc2c(C)cccn2c(=O)c1/C=C1/SC(=S)N(Cc2ccco2)C1=O`, the activity change is 8.02%.

`Cc1ccc2[nH]c(=O)c(CN3CCCCC3)c(-c3ccccc3)c2c1`: the activity change is -1.94%.

For the molecule `CC/C(=C(/c1ccccc1)c1ccc(OCC[N+](C)(C)C)cc1)c1ccccc1`, the activity change was 7.53%.

`Fc1cccc(Cc2c(-c3cccc(Cl)c3)nc3ccc(Br)cn23)c1`: the activity change was 42.3% (active).

`O=C(COC(=O)Cc1ccccc1F)NNC(=O)c1ccc(Cl)cc1`: the activity change was -2.29%.

Regarding `COC(=O)c1c(NC(=O)CN2CCN(S(=O)(=O)c3ccccc3[N+](=O)[O-])CC2)sc2c1CCC(C)C2` (stereo not drawn), the activity change was 0.7%.

Turning to `COC(=O)c1ccccc1N=NNc1ccc([N+](=O)[O-])cc1`, the activity change is -3.24%.

In the case of `Cc1cc(=O)oc2cc(OC(C)C(=O)Nc3ccc(N4CCOCC4)cc3)ccc12` (stereo not drawn), the activity change was -19.2%.

Consider `Cc1nn(Cc2ccc(C(=O)N3N=C(C(F)F)CC3(O)C(F)F)cc2)c(C)c1[N+](=O)[O-]` (stereo not drawn), for which the activity change was 1.52%.

`O=C1CSC(c2cccc(F)c2)N1c1ccc(O)cc1` (stereo not drawn): the activity change was 1.06%.

As for `O=C(COC(=O)CSc1ccccc1)Nc1ccc(F)cc1F`, the activity change is -1.87%.

Take `O=C(Nc1ccc(Br)cc1)c1cc(S(=O)(=O)Nc2ccccn2)ccc1Cl`: the activity change is 0.97%.

With `N/C(=N\S(=O)(=O)c1ccc(Cl)cc1)N1CCOCC1`, the activity change is 4.34%.

On to `O=C(c1ccc[nH]c1=S)N1CCN(S(=O)(=O)c2ccc(Br)cc2Cl)CC1`, for which the activity change is 0.57%.

Consider `CC(C)Oc1ccc(C(=O)NCC(=O)Nc2ccc3c(c2)CCC3)cc1`, for which the activity change was -0.66%.

As to `CC(=O)c1cc(NC(=O)c2ccccc2)c(=O)oc1/C=C/N(C)C`, the activity change was 102% (active).

Turning to `CCCCc1nccn1CCn1ccnc1CCCC`, the activity change is -1.42%.

For `COc1cc(C=NC2CCCCC2)ccc1O`, the activity change is 1.88%.

`O=C(O)C1CCC(CNS(=O)(=O)c2ccc(Br)cc2)CC1` (stereo not drawn): the activity change was 1.62%.

Take `O=C(CCN1C(=O)C2CCCCC2C1=O)Nc1ccc(OC(F)F)cc1` (stereo not drawn): the activity change is 1.26%.

`Cc1nc2ccccc2nc(=O)c1NNc1ccc([N+](=O)[O-])cc1`: the activity change is 71% (active).

For `C[C@@H]1CN([C@H](C)CO)C(=O)c2cc(Br)cnc2O[C@@H]1CN(C)Cc1cncnc1`, the activity change was 3.08%.

On to `CSc1sc(C)cc1C1C(C#N)=C(N)N(c2cccnc2)C2=C1C(=O)CCC2` (stereo not drawn), for which the activity change is -3.92%.

`CSc1ccc(C#N)cc1NC(=O)c1ccc(Cl)cc1`: the activity change is 2.01%.

As for `CCOC(=O)c1cccc(NC(=O)c2ccc(F)cc2F)c1`, the activity change is 7%.

Regarding `CCc1ccc(C2C(C#N)=C(N)N(N(C)C)C3=C2C(=O)CCC3)s1` (stereo not drawn), the activity change is 0.21%.

For `O=[N+]([O-])c1ccc(N=NNc2ccc([N+](=O)[O-])cc2)cc1`, the activity change was 54.8% (active).

As for `Cc1ccccc1CN1CCN(C(=O)c2cccc(F)c2)CC1`, the activity change was 3.17%.

Regarding `COc1ccc(NC2=CC(=S)NC(C)(C)C2)cc1`, the activity change was 39.2% (active).

For `CC1CCCCC1NC(=O)C1CCCN1S(=O)(=O)c1cccc2nsnc12` (stereo not drawn), the activity change is -0.79%.

In the case of `COc1ccc(Cn2cccc(NC(=O)Nc3ccc(C#N)cc3)c2=O)cc1`, the activity change was -3.37%.

Consider `C=CCn1c(SCC(=O)NC(=O)Cc2ccccc2)nc2ccccc2c1=O`, for which the activity change was 1.95%.

On to `O=C(Cn1nnc(-c2ccc(CN3CCOCC3)cc2)n1)NC1CCCCC1`, for which the activity change was 4.12%.

On to `N#Cc1ccc(C(=O)Nc2cccc3cccnc23)c(F)c1`, for which the activity change was 43.6% (active).

As for `CCOC(OCC)c1ccc(/C=C\c2nccc(N)n2)cc1`, the activity change is 2.56%.

As to `Oc1ccc(N=Cc2c(O)ccc3ccccc23)cc1`, the activity change was 72% (active).

`O=C1COc2ccc(S(=O)(=O)NCCc3ccc(Cl)cc3)cc2N1`: the activity change is 1.98%.

Consider `CCOc1ccc(C(=O)Nc2cccc(SC)c2)cc1`, for which the activity change was 0.43%.

In the case of `O=C(NCc1ccccc1)C1CNCC(C(=O)NCc2ccccc2)C1` (stereo not drawn), the activity change is -1.7%.

For the molecule `CC1(C)C/C(=C(/C#N)C(N)=O)CCO1`, the activity change is -0.48%.

Take `Oc1ccc(/C=N/N(Cc2ccccc2)c2ccccc2)cc1`: the activity change is -0.08%.

Source of the values: PubChem BioAssay AID1224865 (Sanford-Burnham Center for Chemical Genomics, 2016).
